Assay results published in PubChem BioAssay (NCATS).
Inconclusive results are not listed. Entries that show only a call come without a potency. Active and inactive are the calls of the source. Calls follow the shape of the dose curve; as a rule, active = well fitted inhibition curve with a large enough effect; inconclusive = small, poorly fitted or top-dose-only effect; inactive = flat fitted curve, though single readings scatter.

These compounds were tested against Calcium and integrin-binding protein 1 (Homo sapiens) (UniProt Q99828) (assay: Primary qHTS for Identification of Calcium Integrin Binding Protein 1 (CIB1) Competitor (AID 1508620;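 also: GST tagged CIB1 binding a fluorescein labelled alphaIIb integrin peptide tracer; top concentration of the series differs between compounds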)). Settings: CIB1-GST / FITC-alphaIIb peptide fluorescence polarization; series mostly up to 114 µM.
In short: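 CIB1-GST (1 uM final) and compound incubated 15 min at room temperature before adding FITC-alphaIIb peptide tracer (100 nM final). Competition for binding read by fluorescence polarization (ex 480, em 540) after another 15 min at room temperature.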

Calcium and integrin-binding protein 1 (Homo sapiens), sequence (Q99828 whole entry, looked up): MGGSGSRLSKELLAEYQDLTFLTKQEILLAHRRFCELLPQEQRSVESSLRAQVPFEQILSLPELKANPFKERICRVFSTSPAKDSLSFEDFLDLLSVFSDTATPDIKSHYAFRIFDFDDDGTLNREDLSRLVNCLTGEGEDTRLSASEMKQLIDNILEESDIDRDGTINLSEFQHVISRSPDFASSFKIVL

SMILES	Potency
Cn1ccc(NC(=O)c2cc(Oc3ccc(C(=O)N4CCC4)c(F)c3)c3c(c2)OC(C)(C)C3)n1	inactive
CN1CCN(c2ccc(-c3cccc(CN4CCOCC4)c3)cc2NC(=O)c2c[nH]c(=O)cc2C(F)(F)F)CC1	inactive
CC(OC1OCCN(Cc2n[nH]c(=O)[nH]2)C1c1ccc(F)cc1)c1cc(C(F)(F)F)cc(C(F)(F)F)c1 (centres undefined)	inactive
CC1(C)CCCC2(C)C1C(=O)C=C(C(=O)O)C2(O)C(=O)O (centres undefined)	inactive
NC(=O)c1ccccc1Nc1ccnc(Nc2cccc(O)c2)n1	inactive
COC(=O)CC(O)CC(O)/C=C/c1c(C)ccc2c1C(OC(C)=O)CC(C)C2 (centres undefined)	inactive
Cc1ccc(-c2ncc[nH]2)cc1NC(=O)c1ccc(OCc2ccccn2)cc1	inactive
Cc1nnc(C[C@@H]2C=C(c3ccc(Cl)cc3)c3ccccc3-n3c(C)nnc32)o1	inactive
C=CCC1=C[C@]2(OC)[C@H](C)[C@@H](c3ccc4c(c3)OCO4)O[C@]2(OC)CC1=O	inactive
C=CS(=O)(=O)NC1CCN(C(=O)CNc2cc(I)c(Cl)cc2OC)CC1	inactive
C=C1C(=O)OC2CC(C)=C(C(C)CCCOC(C)=O)C(OC(=O)CC(C)CC)C12 (centres undefined)	inactive
C=C(C(=O)O)[C@@H]1CC=C(CCC(C)=O)[C@@H](C)CC1	inactive
Cn1c(=O)c(F)c(Nc2ccc(I)cc2F)c2c(=O)n(CC(O)CO)cnc21 (centres undefined)	inactive
CC(=O)O[C@@H]1CC2C(C)(C)C(=O)C=C[C@]2(C)C2CC[C@@]3(C)[C@H](c4ccoc4)OC(=O)[C@H]4O[C@]43[C@@]21C (some centres undefined)	inactive
